In PubChem BioAssay AID1159580 (chemical genetic matrix, 2015):
In all, about 5,500 compounds went through this assay and about 2,000 (36%) were called active. Inconclusive results (about 18%) are left out. Rule as the data show it: active = normalized growth mostly below about 0.91 (no sharp cut-off); inconclusive = no clear call, values can overlap the other calls; inactive = mostly above about 0.92. The list shows a part of the results.

Test: chemical genetic growth profiling, strain panel (AID 1159580);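 also: tested at 20 µM; growth read once vehicle control cultures reached saturation at 30 °C; 1 = growth at the plate median or of vehicle wells; lower values mean less growth of the strain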
Details: growth OD

Measured: normalized growth

S=P(N1CC1)(N1CC1)N1CC1
inactive: S. cerevisiae deletion strains, locus YKL009W, strain mrt4, stronger effect = lower value 0.99 | S. cerevisiae deletion strains, locus YKL068W, stronger effect = lower value 1.01 | S. cerevisiae deletion strains, locus YKL085W, strain MDH1 (second series), stronger effect = lower value 0.997 | S. cerevisiae deletion strains, locus YKL085W, strain MDH1, stronger effect = lower value 0.997 | S. cerevisiae deletion strains, locus YKL160W, strain elf1, stronger effect = lower value 1.01 | S. cerevisiae deletion strains, locus YKL190W, strain CNB1, stronger effect = lower value 1 | S. cerevisiae deletion strains, locus YKR001C, strain vps1, stronger effect = lower value 0.994 | S. cerevisiae deletion strains, locus YKR026C, strain gcn3, stronger effect = lower value 0.976 | S. cerevisiae deletion strains, locus YKR091W, strain srl3, stronger effect = lower value 1 | S. cerevisiae deletion strains, locus YLL001W, strain dnm1, stronger effect = lower value 1 | S. cerevisiae deletion strains, locus YLL026W, stronger effect = lower value 1 | S. cerevisiae deletion strains, locus YLL041C, strain sdh2, stronger effect = lower value 1.01 | S. cerevisiae deletion strains, locus YLR027C, strain aat2, stronger effect = lower value 1.01 | S. cerevisiae deletion strains, locus YLR039C, strain RIC1, stronger effect = lower value 1.03 | S. cerevisiae deletion strains, locus YLR058C, strain SHM2, stronger effect = lower value 1.01 | S. cerevisiae deletion strains, locus YLR102C, strain apc9, stronger effect = lower value 1.01 | S. cerevisiae deletion strains, locus YLR113W, strain HOG1, stronger effect = lower value 0.995 | S. cerevisiae deletion strains, locus YLR221C, strain rsa3, stronger effect = lower value 0.996 | S. cerevisiae deletion strains, locus YLR258W, strain gsy2, stronger effect = lower value 1.01 | S. cerevisiae deletion strains, locus YLR262C, strain YPT6 (second series), stronger effect = lower value 1.02 | S. cerevisiae deletion strains, locus YLR262C, strain YPT6, stronger effect = lower value 1.02 | S. cerevisiae deletion strains, locus YLR268W, strain sec22, stronger effect = lower value 0.989 | S. cerevisiae deletion strains, locus YLR320W, strain mms22, stronger effect = lower value 0.994 | S. cerevisiae deletion strains, locus YLR330W, strain CHS5, stronger effect = lower value 1.01 | S. cerevisiae deletion strains, locus YLR342W, strain FKS1 (second series), stronger effect = lower value 1.03 | S. cerevisiae deletion strains, locus YLR342W, strain FKS1, stronger effect = lower value 1.01 | S. cerevisiae deletion strains, locus YLR357W, strain rsc2, stronger effect = lower value 1.03 | S. cerevisiae deletion strains, locus YLR370C, strain arc18, stronger effect = lower value 1.01 | S. cerevisiae deletion strains, locus YLR371W, strain rom2, stronger effect = lower value 1.01 | S. cerevisiae deletion strains, locus YLR384C, strain iki3, stronger effect = lower value 0.994 | S. cerevisiae deletion strains, locus YLR418C, strain cdc73, stronger effect = lower value 0.977 | S. cerevisiae deletion strains, locus YML016C, strain PPZ1, stronger effect = lower value 1 | S. cerevisiae deletion strains, locus YML032C, strain rad52, stronger effect = lower value 1 | S. cerevisiae deletion strains, locus YML120C, strain ndi1, stronger effect = lower value 1.01 | S. cerevisiae deletion strains, locus YML124C, strain tub3, stronger effect = lower value 1 | S. cerevisiae deletion strains, locus YMR058W, strain fet3, stronger effect = lower value 1.02 | S. cerevisiae deletion strains, locus YMR078C, strain ctf18, stronger effect = lower value 1 | S. cerevisiae deletion strains, locus YMR125W, strain sto1, stronger effect = lower value 1 | S. cerevisiae deletion strains, locus YMR129W, stronger effect = lower value 1.01 | S. cerevisiae deletion strains, locus YMR205C, strain PFK2, stronger effect = lower value 1.01 | S. cerevisiae deletion strains, locus YMR223W, strain ubp8, stronger effect = lower value 1 | S. cerevisiae deletion strains, locus YMR231W, strain pep5, stronger effect = lower value 0.993 | S. cerevisiae deletion strains, locus YMR263W, strain SAP30, stronger effect = lower value 1.02 | S. cerevisiae deletion strains, locus YMR307W, strain GAS1, stronger effect = lower value 1.04 | S. cerevisiae deletion strains, locus YNL067W, strain RPL9B, stronger effect = lower value 1.01 | S. cerevisiae deletion strains, locus YNL071W, strain lat1, stronger effect = lower value 1.02 | S. cerevisiae deletion strains, locus YNL128W, strain TEP1, stronger effect = lower value 1.01 | S. cerevisiae deletion strains, locus YNL153C, strain GIM3, stronger effect = lower value 0.997 | S. cerevisiae deletion strains, locus YNL183C, strain NPR1, stronger effect = lower value 0.932 | S. cerevisiae deletion strains, locus YNL209W, strain ssb2, stronger effect = lower value 1.02 | S. cerevisiae deletion strains, locus YNL233W, strain BNI4, stronger effect = lower value 0.998 | S. cerevisiae deletion strains, locus YNL248C, strain rpa49, stronger effect = lower value 0.999 | S. cerevisiae deletion strains, locus YNL250W, strain rad50, stronger effect = lower value 0.995 | S. cerevisiae deletion strains, locus YNL271C, strain bni1, stronger effect = lower value 1.01 | S. cerevisiae deletion strains, locus YNL298W, strain CLA4, stronger effect = lower value 1.02 | S. cerevisiae deletion strains, locus YNL307C, strain MCK1, stronger effect = lower value 1.01 | S. cerevisiae deletion strains, locus YNL322C, strain KRE1 (second series), stronger effect = lower value 1.01 | S. cerevisiae deletion strains, locus YNL322C, strain KRE1, stronger effect = lower value 1.01 | S. cerevisiae deletion strains, locus YNR049C, strain mso1, stronger effect = lower value 1.01 | S. cerevisiae deletion strains, locus YNR052C, strain pop2, stronger effect = lower value 1 | S. cerevisiae deletion strains, locus YOL006C, strain TOP1, stronger effect = lower value 1.04 | S. cerevisiae deletion strains, locus YOL012C, strain htz1 0.982 | S. cerevisiae deletion strains, locus YOL147C, strain pex11, stronger effect = lower value 1.04 | S. cerevisiae deletion strains, locus YOR001W, strain rrp6, stronger effect = lower value 1.01 | S. cerevisiae deletion strains, locus YOR061W, strain CKA2, stronger effect = lower value 1.01 | S. cerevisiae deletion strains, locus YOR069W, strain VPS5, stronger effect = lower value 0.992 | S. cerevisiae deletion strains, locus YOR070C, strain gyp1, stronger effect = lower value 1.01 | S. cerevisiae deletion strains, locus YOR080W, strain dia2, stronger effect = lower value 1 | S. cerevisiae deletion strains, locus YOR083W, strain WHI5, stronger effect = lower value 0.997 | S. cerevisiae deletion strains, locus YOR106W, strain vam3, stronger effect = lower value 0.997 | S. cerevisiae deletion strains, locus YOR136W, strain idh2, stronger effect = lower value 1 | S. cerevisiae deletion strains, locus YOR144C, strain elg1, stronger effect = lower value 1.01 | S. cerevisiae deletion strains, locus YOR184W, strain ser1, stronger effect = lower value 1.01 | S. cerevisiae deletion strains, locus YOR231W, strain MKK1, stronger effect = lower value 1 | S. cerevisiae deletion strains, locus YOR265W, strain rbl2, stronger effect = lower value 1.01 | S. cerevisiae deletion strains, locus YOR270C, strain vph1, stronger effect = lower value 1.01 | S. cerevisiae deletion strains, locus YOR290C, strain snf2, stronger effect = lower value 1.01 | S. cerevisiae deletion strains, locus YOR316C, strain cot1, stronger effect = lower value 1 | S. cerevisiae deletion strains, locus YPL051W, strain arl3, stronger effect = lower value 1.01 | S. cerevisiae deletion strains, locus YPL055C, strain LGE1, stronger effect = lower value 0.989 | S. cerevisiae deletion strains, locus YPL078C, strain atp4, stronger effect = lower value 1.01 | S. cerevisiae deletion strains, locus YPL106C, strain sse1, stronger effect = lower value 1.02 | S. cerevisiae deletion strains, locus YPL240C, strain hsp82, stronger effect = lower value 0.996 | S. cerevisiae deletion strains, locus YPL241C, strain CIN2, stronger effect = lower value 0.991 | S. cerevisiae deletion strains, locus YPL256C, strain CLN2, stronger effect = lower value 0.991 | S. cerevisiae deletion strains, locus YPR119W, strain clb2, stronger effect = lower value 1.01 | S. cerevisiae deletion strains, locus YPR141C, strain kar3, stronger effect = lower value 0.996 | S. cerevisiae deletion strains, locus YPR163C, strain tif3, stronger effect = lower value 1 | S. cerevisiae deletion strains, locus YPR167C, strain met16, stronger effect = lower value 0.992 | S. cerevisiae deletion strains, strain wtn01, stronger effect = lower value 0.983 | S. cerevisiae strains, strain wild type, stronger effect = lower value 1.01
